The values below come from article PMC7862700, “An all-to-all approach to the identification of sequence-specific readers for epigenetic DNA modifications on cytosine”.

Common to all, as to assay: DAPPL (digital affinity profiling via proximity ligation, sequencing); 10 mM Tris-HCl pH 7.5, 50 mM NaCl, 1 mM DTT, 4% glycerol, room temperature, 30 min; GST-TFs on glutathione beads, 16-mer random dsDNA library, 0.1% formaldehyde crosslink after washing; high values mean tight binding
One assay deals with T1, FLI1 (Homo sapiens, UniProt Q01543 1-452).
T1 sequence: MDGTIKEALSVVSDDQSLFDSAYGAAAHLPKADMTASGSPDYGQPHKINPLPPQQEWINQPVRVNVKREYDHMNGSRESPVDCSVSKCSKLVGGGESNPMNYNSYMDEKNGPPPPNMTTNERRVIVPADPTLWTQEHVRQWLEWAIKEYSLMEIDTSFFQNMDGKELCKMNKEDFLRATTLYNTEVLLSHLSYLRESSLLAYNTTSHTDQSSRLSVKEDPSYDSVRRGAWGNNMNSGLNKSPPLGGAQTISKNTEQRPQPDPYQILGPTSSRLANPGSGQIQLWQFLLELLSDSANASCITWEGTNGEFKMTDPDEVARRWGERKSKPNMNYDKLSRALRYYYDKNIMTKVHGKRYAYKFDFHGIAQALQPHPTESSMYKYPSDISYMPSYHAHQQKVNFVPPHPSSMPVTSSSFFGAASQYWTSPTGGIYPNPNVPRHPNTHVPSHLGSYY
As to conditions: protein: recombinant; tags: N-terminal GST; dsDNA, one strand shown. The method, boiled down:
(§1)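 In yeast, human transcription factors were expressed with a GST fusion, then pulled down on glutathione beads and given DNA barcodes. Pooled with a tag-only sample, they were exposed to 200 nmole of a 16-mer random double-stranded DNA library (Tris/NaCl/DTT/glycerol buffer, room temperature, 30 min), washed, crosslinked with 0.1% formaldehyde, proximity-ligated using BsaI/T4 ligase for 1 h at 37 °C, PCR-amplified and read on an Illumina NextSeq500. Each hexamer's frequency of reads for a factor, divided by the matching frequency for the tag-only sample, gives the binding signal.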

A further assay has as its target T2, ELK1 (Homo sapiens, UniProt P19419 1-428).
T2 sequence: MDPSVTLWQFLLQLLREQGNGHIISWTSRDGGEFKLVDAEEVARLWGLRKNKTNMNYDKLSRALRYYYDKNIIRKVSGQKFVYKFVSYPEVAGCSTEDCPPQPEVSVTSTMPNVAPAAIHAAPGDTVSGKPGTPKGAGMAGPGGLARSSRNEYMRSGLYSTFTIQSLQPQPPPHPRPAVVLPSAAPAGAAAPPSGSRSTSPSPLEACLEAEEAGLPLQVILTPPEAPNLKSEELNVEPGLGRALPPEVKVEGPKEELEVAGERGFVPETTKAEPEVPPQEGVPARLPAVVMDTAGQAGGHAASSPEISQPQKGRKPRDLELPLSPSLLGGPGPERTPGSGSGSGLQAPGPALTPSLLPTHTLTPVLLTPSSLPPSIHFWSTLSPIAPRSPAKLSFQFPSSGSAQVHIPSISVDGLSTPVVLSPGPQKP
As to conditions: protein: recombinant; tags: N-terminal GST; dsDNA, one strand shown. Summed up: as §1

The target in the next assay is T3, GABPA (Homo sapiens, UniProt Q06546 1-454).
T3 sequence: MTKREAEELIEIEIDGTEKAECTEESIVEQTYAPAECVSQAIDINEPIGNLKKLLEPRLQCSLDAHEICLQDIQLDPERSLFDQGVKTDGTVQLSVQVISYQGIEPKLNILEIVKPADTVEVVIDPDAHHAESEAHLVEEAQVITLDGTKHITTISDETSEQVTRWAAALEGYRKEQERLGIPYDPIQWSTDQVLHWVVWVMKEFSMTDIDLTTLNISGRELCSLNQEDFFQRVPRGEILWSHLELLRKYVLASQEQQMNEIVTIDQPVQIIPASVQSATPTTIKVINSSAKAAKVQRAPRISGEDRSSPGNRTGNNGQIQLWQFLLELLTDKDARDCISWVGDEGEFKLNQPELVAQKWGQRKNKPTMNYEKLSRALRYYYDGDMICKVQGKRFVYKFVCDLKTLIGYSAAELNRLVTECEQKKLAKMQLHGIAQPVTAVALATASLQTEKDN
As to conditions: protein: recombinant; tags: N-terminal GST; dsDNA, one strand shown. Summed up: as §1

In another assay the target is T4, ERG (Homo sapiens, UniProt P11308 1-479).
T4 sequence: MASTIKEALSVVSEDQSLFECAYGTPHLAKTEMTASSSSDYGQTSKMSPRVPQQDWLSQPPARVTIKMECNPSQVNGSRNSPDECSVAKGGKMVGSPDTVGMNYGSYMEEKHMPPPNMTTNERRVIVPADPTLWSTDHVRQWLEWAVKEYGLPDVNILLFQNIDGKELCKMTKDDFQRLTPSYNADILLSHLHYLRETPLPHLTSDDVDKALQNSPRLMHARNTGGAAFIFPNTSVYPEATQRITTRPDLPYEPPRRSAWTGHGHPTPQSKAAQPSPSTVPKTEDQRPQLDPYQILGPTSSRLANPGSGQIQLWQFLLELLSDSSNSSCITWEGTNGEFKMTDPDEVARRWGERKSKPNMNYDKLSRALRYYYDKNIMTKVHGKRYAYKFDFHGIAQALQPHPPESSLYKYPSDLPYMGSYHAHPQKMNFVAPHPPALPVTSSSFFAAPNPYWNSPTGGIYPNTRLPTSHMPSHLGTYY
The settings on record: protein: recombinant; tags: N-terminal GST; dsDNA, one strand shown. Summed up: as §1

Another assay deals with ELF1 (Homo sapiens, UniProt P32519 1-619). The settings on record: protein: recombinant; tags: N-terminal GST; dsDNA, one strand shown. Summed up: as §1
For another assay, the target named is T5, EHF (Homo sapiens, UniProt Q9NZC4 1-300).
T5 sequence: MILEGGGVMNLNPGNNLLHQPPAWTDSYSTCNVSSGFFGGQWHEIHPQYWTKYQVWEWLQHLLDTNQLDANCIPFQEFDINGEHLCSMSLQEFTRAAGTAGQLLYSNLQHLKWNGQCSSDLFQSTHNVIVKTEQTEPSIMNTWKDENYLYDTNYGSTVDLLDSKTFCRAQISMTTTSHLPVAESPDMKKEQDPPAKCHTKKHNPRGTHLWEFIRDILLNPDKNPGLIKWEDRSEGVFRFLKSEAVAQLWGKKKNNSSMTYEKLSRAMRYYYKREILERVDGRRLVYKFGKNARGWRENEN
The settings on record: protein: recombinant; tags: N-terminal GST; dsDNA, one strand shown. Summed up:
as §1

For the next assay, the target named is SPI1 (Homo sapiens, UniProt P17947 1-270). The settings on record: protein: recombinant; tags: N-terminal GST; dsDNA, one strand shown. Summed up:
as §1

In the next assay the target is SPIB (Homo sapiens, UniProt Q01892 1-262). As to conditions: protein: recombinant; tags: N-terminal GST; dsDNA, one strand shown. The method, boiled down:
as §1

A further assay has as its target T6, ELK3 (Homo sapiens, UniProt P41970 1-407).
T6 sequence: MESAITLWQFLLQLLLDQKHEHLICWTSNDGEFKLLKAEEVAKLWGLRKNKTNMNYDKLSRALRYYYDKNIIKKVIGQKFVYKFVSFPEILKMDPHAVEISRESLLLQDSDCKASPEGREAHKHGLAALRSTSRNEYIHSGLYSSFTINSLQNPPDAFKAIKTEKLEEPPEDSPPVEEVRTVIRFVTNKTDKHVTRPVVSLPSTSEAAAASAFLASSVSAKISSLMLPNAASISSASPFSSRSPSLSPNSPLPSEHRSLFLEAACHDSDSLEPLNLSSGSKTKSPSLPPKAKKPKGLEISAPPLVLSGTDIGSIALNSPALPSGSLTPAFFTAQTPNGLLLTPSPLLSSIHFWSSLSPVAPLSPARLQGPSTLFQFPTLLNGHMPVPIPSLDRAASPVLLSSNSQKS
As to conditions: protein: recombinant; tags: N-terminal GST; dsDNA, one strand shown. The method, boiled down: as §1

A further assay concerns the target T7, FEV (Homo sapiens, UniProt Q99581 1-238).
T7 sequence: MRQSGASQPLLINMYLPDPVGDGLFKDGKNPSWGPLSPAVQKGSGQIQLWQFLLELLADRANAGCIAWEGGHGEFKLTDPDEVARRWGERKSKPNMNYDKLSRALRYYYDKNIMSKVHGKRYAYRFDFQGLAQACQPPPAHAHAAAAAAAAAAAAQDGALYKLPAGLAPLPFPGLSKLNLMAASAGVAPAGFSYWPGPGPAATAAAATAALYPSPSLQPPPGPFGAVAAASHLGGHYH
The settings on record: protein: recombinant; tags: N-terminal GST; dsDNA, one strand shown. The method, boiled down:
as §1

The target of the next assay is ETV5 (Homo sapiens, UniProt P41161 1-510). As to conditions: protein: recombinant; tags: N-terminal GST; dsDNA, one strand shown. The method, boiled down: as §1
The next assay deals with HSF1 (Homo sapiens, UniProt Q00613 1-529). As to conditions: protein: recombinant; tags: N-terminal GST; chain copies: 3; dsDNA, one strand shown. Summed up:
as §1

In the next assay the target is T8, SPIC (Homo sapiens, UniProt Q8N5J4 1-248).
T8 sequence: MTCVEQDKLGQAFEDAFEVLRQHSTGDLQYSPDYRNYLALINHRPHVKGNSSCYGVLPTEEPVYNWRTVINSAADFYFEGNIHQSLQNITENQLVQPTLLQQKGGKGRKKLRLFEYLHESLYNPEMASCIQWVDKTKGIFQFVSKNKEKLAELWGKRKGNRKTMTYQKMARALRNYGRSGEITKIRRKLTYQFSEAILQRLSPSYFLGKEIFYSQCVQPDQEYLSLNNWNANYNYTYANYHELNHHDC
As to conditions: protein: recombinant; tags: N-terminal GST; dsDNA, one strand shown. The method, boiled down: as §1

The target of the next assay is ELF4 (Homo sapiens, UniProt Q99607 1-663). The settings on record: protein: recombinant; tags: N-terminal GST; dsDNA, one strand shown. The method, boiled down:
as §1

The next assay deals with T9, ELK4 (Homo sapiens, UniProt P28324-2 1-405).
T9 sequence: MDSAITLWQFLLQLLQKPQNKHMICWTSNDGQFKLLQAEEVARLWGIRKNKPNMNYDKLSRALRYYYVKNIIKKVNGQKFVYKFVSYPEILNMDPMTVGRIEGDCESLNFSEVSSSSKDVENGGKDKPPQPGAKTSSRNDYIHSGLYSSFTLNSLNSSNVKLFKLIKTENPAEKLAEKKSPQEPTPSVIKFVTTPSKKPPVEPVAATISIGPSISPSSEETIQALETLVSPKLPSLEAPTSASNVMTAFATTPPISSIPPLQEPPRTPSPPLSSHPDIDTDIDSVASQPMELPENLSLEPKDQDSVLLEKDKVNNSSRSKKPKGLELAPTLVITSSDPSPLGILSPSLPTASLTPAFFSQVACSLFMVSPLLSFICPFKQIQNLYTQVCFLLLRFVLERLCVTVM
The settings on record: protein: recombinant; tags: N-terminal GST; dsDNA, one strand shown. Summed up: as §1

A further assay has as its target T10, ETV2 (Homo sapiens, UniProt O00321 1-342).
T10 sequence: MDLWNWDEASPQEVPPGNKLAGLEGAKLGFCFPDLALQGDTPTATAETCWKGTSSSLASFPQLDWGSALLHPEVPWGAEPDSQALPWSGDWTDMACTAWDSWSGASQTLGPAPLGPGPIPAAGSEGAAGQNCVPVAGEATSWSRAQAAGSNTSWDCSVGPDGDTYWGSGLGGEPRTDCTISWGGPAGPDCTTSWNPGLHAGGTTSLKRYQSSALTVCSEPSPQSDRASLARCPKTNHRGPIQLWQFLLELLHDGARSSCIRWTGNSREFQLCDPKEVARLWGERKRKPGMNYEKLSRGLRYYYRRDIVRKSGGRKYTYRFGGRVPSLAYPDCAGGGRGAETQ
The settings on record: protein: recombinant; tags: N-terminal GST; dsDNA, one strand shown. Summed up:
as §1

A further assay deals with T11, ELF3 (Homo sapiens, UniProt P78545 1-371).
T11 sequence: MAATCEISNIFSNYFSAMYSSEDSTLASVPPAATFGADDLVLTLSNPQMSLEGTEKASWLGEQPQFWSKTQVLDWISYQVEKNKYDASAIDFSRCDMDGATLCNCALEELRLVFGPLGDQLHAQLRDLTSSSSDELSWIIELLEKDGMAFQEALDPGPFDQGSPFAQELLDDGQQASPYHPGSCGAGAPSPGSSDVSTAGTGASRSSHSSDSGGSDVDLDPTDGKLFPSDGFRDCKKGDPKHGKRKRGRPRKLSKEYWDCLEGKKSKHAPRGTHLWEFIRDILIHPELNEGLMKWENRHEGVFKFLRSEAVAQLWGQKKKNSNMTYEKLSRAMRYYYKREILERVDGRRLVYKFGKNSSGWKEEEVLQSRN
As to conditions: protein: recombinant; tags: N-terminal GST; dsDNA, one strand shown. The method, boiled down: as §1

In a further assay the target is CRX (Homo sapiens, UniProt O43186 1-299). The settings on record: protein: recombinant; tags: N-terminal GST; dsDNA, one strand shown. The method, boiled down:
as §1

For the next assay, the target named is ETV1 (Homo sapiens, UniProt P50549 1-477). The settings on record: protein: recombinant; tags: N-terminal GST; dsDNA, one strand shown. Summed up: as §1
Chain of ETV1 (P50549 whole entry): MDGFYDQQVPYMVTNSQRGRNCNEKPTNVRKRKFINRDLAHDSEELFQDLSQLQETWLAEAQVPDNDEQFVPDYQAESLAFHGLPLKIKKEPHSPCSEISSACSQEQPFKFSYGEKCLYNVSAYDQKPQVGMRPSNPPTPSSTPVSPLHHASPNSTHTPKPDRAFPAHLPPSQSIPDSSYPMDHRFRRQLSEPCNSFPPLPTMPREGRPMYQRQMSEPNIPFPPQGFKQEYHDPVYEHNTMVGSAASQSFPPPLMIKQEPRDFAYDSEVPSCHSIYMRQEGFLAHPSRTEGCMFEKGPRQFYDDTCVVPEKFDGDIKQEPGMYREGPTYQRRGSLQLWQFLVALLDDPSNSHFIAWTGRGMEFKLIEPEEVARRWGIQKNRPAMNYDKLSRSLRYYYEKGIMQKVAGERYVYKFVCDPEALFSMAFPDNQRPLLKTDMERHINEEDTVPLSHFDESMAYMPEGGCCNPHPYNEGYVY

Chain of ETV5 (P41161 whole entry): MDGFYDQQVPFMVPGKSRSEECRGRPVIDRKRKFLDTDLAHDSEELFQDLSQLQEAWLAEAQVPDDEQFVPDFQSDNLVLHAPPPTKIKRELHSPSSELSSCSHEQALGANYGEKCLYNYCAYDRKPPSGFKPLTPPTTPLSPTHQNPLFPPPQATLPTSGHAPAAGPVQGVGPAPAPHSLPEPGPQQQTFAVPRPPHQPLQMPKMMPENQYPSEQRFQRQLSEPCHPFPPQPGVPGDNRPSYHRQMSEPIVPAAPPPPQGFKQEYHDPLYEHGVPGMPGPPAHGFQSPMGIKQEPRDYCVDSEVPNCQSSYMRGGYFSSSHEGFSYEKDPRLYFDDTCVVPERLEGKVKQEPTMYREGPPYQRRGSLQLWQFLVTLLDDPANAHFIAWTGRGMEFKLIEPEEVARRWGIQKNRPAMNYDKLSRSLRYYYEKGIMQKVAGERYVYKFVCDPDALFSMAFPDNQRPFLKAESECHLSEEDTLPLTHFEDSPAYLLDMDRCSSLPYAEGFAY
Chain of HSF1 (Q00613 whole entry): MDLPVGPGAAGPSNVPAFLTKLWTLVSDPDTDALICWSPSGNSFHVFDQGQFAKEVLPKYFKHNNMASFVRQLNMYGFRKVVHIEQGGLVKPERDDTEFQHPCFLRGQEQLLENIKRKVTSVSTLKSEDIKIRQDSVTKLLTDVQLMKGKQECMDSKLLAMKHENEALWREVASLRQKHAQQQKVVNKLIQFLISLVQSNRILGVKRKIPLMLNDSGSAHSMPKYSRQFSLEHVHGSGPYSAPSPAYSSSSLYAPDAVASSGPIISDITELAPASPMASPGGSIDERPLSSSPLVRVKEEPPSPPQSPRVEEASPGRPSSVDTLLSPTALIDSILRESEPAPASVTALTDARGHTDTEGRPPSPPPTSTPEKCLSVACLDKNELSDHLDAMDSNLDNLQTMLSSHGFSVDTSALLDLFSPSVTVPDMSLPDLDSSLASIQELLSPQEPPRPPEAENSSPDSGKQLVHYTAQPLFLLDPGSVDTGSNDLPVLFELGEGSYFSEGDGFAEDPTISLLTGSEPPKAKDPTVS
Chain of CRX (O43186 whole entry): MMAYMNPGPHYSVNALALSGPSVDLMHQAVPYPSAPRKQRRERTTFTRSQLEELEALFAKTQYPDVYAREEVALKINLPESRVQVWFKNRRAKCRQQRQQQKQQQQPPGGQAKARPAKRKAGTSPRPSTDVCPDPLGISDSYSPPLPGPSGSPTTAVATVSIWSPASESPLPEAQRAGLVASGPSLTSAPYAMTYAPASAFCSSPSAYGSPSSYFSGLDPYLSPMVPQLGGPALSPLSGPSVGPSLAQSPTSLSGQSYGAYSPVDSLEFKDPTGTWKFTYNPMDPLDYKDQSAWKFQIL
Chain of SPIB (Q01892 whole entry): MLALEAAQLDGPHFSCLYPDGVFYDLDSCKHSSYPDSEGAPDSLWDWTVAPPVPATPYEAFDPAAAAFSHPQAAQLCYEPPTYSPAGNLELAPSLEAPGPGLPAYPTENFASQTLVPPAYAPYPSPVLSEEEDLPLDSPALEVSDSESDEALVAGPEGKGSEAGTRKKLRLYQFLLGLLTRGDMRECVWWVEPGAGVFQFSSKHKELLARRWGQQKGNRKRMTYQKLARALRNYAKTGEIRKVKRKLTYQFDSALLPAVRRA
Chain of ELF1 (P32519 whole entry): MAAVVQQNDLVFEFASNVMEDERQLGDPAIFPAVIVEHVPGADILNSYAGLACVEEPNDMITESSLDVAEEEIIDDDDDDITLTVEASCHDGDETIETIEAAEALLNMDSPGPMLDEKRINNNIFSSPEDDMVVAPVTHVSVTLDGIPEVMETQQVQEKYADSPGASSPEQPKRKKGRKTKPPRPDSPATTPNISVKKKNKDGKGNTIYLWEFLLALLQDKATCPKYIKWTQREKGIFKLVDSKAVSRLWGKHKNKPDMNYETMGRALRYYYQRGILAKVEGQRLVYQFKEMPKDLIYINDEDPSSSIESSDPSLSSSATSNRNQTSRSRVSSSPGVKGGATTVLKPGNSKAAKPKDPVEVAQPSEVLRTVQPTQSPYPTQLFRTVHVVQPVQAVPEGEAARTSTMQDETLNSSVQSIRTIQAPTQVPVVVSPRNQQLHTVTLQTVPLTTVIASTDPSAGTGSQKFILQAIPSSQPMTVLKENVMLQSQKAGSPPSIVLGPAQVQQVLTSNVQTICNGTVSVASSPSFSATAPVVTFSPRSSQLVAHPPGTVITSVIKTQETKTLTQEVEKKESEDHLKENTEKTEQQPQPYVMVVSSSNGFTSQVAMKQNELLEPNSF
Chain of ELF4 (Q99607 whole entry): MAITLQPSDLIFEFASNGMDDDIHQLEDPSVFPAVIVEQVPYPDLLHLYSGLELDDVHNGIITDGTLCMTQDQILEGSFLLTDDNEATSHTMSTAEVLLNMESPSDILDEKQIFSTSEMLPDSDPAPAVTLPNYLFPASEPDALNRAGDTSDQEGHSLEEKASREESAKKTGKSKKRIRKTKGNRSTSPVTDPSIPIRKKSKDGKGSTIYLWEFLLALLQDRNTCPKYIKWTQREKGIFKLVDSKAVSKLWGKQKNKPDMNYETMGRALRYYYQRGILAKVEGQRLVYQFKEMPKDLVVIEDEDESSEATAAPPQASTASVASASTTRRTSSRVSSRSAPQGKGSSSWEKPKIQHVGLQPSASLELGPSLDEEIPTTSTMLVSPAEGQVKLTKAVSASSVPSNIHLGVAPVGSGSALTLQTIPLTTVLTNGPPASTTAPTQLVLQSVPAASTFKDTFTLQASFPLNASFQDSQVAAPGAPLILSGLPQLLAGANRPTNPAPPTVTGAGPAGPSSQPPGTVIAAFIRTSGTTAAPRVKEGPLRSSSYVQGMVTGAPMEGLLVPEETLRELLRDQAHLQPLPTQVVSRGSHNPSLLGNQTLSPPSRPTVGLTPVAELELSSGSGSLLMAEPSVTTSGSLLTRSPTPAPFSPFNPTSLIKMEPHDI

Consider ATTACG, for which the binding signal in the assay with FLI1 is 1.22 fold enrichment (6-mer frequency, TF over GST control); with ELK1, 1.13 fold enrichment (6-mer frequency, TF over GST control); in the assay with GABPA, 1.25 fold enrichment (6-mer frequency, TF over GST control); with ERG it was 1.17 fold enrichment (6-mer frequency, TF over GST control); with ELF1, 1.2 fold enrichment (6-mer frequency, TF over GST control); with EHF, 1.12 fold enrichment (6-mer frequency, TF over GST control). Also, the binding signal with SPI1 was 1.23 fold enrichment (6-mer frequency, TF over GST control); in the assay with SPIB it was 1.18 fold enrichment (6-mer frequency, TF over GST control); in the assay with ELK3 it was 1.25 fold enrichment (6-mer frequency, TF over GST control); with FEV, 1.16 fold enrichment (6-mer frequency, TF over GST control); with ETV5, 1.26 fold enrichment (6-mer frequency, TF over GST control); with HSF1, 1.54 fold enrichment (6-mer frequency, TF over GST control). In addition, the binding signal in the assay with SPIC is 1.02 fold enrichment (6-mer frequency, TF over GST control); with ELF4, 1.14 fold enrichment (6-mer frequency, TF over GST control); in the assay with ELK4, 1.28 fold enrichment (6-mer frequency, TF over GST control); with ETV2, 1.17 fold enrichment (6-mer frequency, TF over GST control); with ELF3, 1.14 fold enrichment (6-mer frequency, TF over GST control); with CRX it was 2.19 fold enrichment (6-mer frequency, TF over GST control). In addition, the binding signal in the assay with ETV1 is 1.26 fold enrichment (6-mer frequency, TF over GST control).
